Drawing on PubChem BioAssay (EPA / NIEHS), this text covers outcome and AC50 for four compounds.

The source made the active and inactive calls. The calls were made as follows: active = hit-call score of the fitted dose curve at least 0.9, where 1 is the maximum; inactive = score below 0.9.

What is called AC50 is the concentration giving half of the maximal activity seen.

What all share (conditions): mRNA level, 48 h; actives raise or lower the signal
Read-out in experiment [1]: Paternally Expressed 10 (PEG10), PEG10 (gene 23089)
Briefly: LTEA_HepaRG_PEG10: Life Technologies and Expression Analysis (LTEA) Assay for Paternally Expressed 10 (PEG10) using HepaRG (AID 2283520).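 As to AC50: PEG10 transcript by qRT-PCR normalised to ACTB GAPDH and POLR2A.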 In short, it runs like this:
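PEG10 transcript measured by Fluidigm qRT-PCR, normalized to three housekeeping genes, in HepaRG cells treated 48 h (highest 100 uM, half-log steps, 0.5% DMSO vehicle). Cells plated 48 h before switching to serum-free induction medium.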

Read-out in experiment [2]: Nuclear factor NF-kappa-B p105 subunit (Homo sapiens) (UniProt P19838)
Kind of experiment: LTEA_HepaRG_NFKB1: Life Technologies and Expression Analysis (LTEA) Assay for Nuclear Factor Kappa B Subunit 1 (NFKB1) using HepaRG (AID 2283521). The procedure, abridged:
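Differentiated human HepaRG cells were exposed for 48 h in serum-free induction medium to eight concentrations (top 100 uM, half-log steps, 0.5% DMSO), in duplicate. NFKB1 mRNA was measured by TaqMan qRT-PCR, normalized to ACTB/GAPDH/POLR2A, and fitted bidirectionally against DMSO.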

Read-out in experiment [3]: Protein phosphatase 2A (PPP2R4), PTPA (gene 5524)
Kind of experiment: LTEA_HepaRG_PPP2R4: Life Technologies and Expression Analysis (LTEA) Assay for Protein phosphatase 2A (PPP2R4) using HepaRG (AID 2283522). In short, it runs like this: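 Expression was quantified by Fluidigm qRT-PCR normalised to three housekeeping genes after 48 h treatment. Human HepaRG cells received an 8-point series from 100 µM downward by half-logs, in duplicate with 0.5% DMSO vehicle and 1 mM phenobarbital as induction control.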

Read-out in experiment [4]: Phosphatase and tensin (PTEN), PTEN (gene 5728)
Briefly: LTEA_HepaRG_PTEN: Life Technologies and Expression Analysis (LTEA) Assay for Phosphatase and tensin (PTEN) using HepaRG (AID 2283523). In short, it runs like this:
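Read-out: TaqMan qRT-PCR of PTEN transcript, normalized to three housekeeping genes, fitted in both directions against 0.5% DMSO. Differentiated human HepaRG cultures received chemicals for 48 h, eight-point half-log series topping at 100 uM.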

Read-out in experiment [5]: solute carrier (SLC22A1), SLC22A1 (gene 6580)
Briefly: LTEA_HepaRG_SLC22A1: Life Technologies and Expression Analysis (LTEA) Assay for solute carrier (SLC22A1) using HepaRG (AID 2283524). The procedure, abridged:
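Transcript level of SLC22A1 quantified by qRT-PCR (normalized to three housekeeping genes) after 48 h chemical exposure of HepaRG cells, eight concentrations up to 100 µM, half-log steps, 0.5% DMSO vehicle. Gain or loss relative to DMSO fitted bidirectionally.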

Read-out in experiment [6]: NAD(P)H dehydrogenase [quinone] 1 (NQO1), NQO1 (gene 1728)
Kind of experiment: LTEA_HepaRG_NQO1: Life Technologies and Expression Analysis (LTEA) Assay for NAD(P)H dehydrogenase [quinone] 1 (NQO1) using HepaRG (AID 2283526). In short, it runs like this: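 NQO1 transcript induction or loss measured by TaqMan qRT-PCR, referenced to three housekeeping genes and fitted bidirectionally against 0.5% DMSO. HepaRG cultures exposed 48 h, duplicate, eight-point half-log series, top 100 uM.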

Read-out in experiment [7]: Nuclear factor erythroid 2-related factor 2 (Homo sapiens) (UniProt Q16236)
Briefly: LTEA_HepaRG_NFE2L2: Life Technologies and Expression Analysis (LTEA) Assay for Nuclear factor erythroid 2-related factor 2 (NFE2L2) Transcription Factor using HepaRG (AID 2283527).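 As to outcome: TaqMan qRT-PCR transcript level normalised to ACTB GAPDH and POLR2A housekeeping genes.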 In short, it runs like this:
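NFE2L2 transcript level was read by qRT-PCR (housekeeping ACTB/GAPDH/POLR2A normalisation) after 48 h chemical treatment of HepaRG in serum-free induction medium. Duplicate 8-point half-log curves, top 100 uM, 0.5% DMSO vehicle; up- or down-regulation fitted against vehicle.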

Read-out in experiment [8]: solute carrier (SLCO1B1), SLCO1B1 (gene 10599)
Kind of experiment: LTEA_HepaRG_SLCO1B1: Life Technologies and Expression Analysis (LTEA) Assay for solute carrier (SLCO1B1) using HepaRG (AID 2283530). The procedure, abridged: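 Human HepaRG cultures treated for 48 h with an eight-concentration half-log series topping at 100 uM; SLCO1B1 measured by qRT-PCR and fitted bidirectionally relative to DMSO.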

Read-out in experiment [9]: sulfotransferase 2A1 (SULT2A1), SULT2A1 (gene 6822)
Briefly: LTEA_HepaRG_SULT2A1: Life Technologies and Expression Analysis (LTEA) Assay for sulfotransferase 2A1 (SULT2A1) using HepaRG (AID 2283531). In short, it runs like this: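 Gene-expression endpoint in a human liver cell line: SULT2A1 mRNA change after 48 h chemical treatment, curves fitted in both directions relative to 0.5% DMSO vehicle. Concentrations spanned eight half-log steps from 100 uM.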

Read-out in experiment [10]: Transforming Growth Factor (TGFA), TGFA (gene 7039)
Briefly: LTEA_HepaRG_TGFA: Life Technologies and Expression Analysis (LTEA) Assay for Transforming Growth Factor (TGFA) using HepaRG (AID 2283532). In short, it runs like this:
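TGFA transcript quantified by qRT-PCR (Fluidigm arrays) against three housekeeping genes, after 48 hours chemical treatment of HepaRG cells. Top concentration 100 uM with half-log dilutions, 8 points, duplicates, 0.5% DMSO.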

Read-out in experiment [11]: Transforming Growth Factor (TGFB1), TGFB1 (gene 7040)
Kind of experiment: LTEA_HepaRG_TGFB1: Life Technologies and Expression Analysis (LTEA) Assay for Transforming Growth Factor (TGFB1) Transporter using HepaRG (AID 2283533). In short, it runs like this:
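Eight-point concentration-response (max 100 uM, half-log) in HepaRG under serum-free induction conditions, 48 h. TGFB1 mRNA by qRT-PCR, housekeeping-normalized.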

Read-out in the next experiment: TIMP1, TIMP1 (gene 7076)
Briefly: LTEA_HepaRG_TIMP1: Life Technologies and Expression Analysis (LTEA) Assay for TIMP1 using HepaRG (AID 2283534). The procedure, abridged: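 TIMP1 induction or repression in HepaRG cells after 48 h chemical exposure (eight concentrations, highest 100 uM), assessed by normalized qRT-PCR with bidirectional fitting to DMSO controls.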

Read-out in experiment [12]: Tumor necrosis factor receptor 1 (TNFRSF1A), TNFRSF1A (gene 7132)
Briefly: LTEA_HepaRG_TNFRSF1A: Life Technologies and Expression Analysis (LTEA) Assay for Tumor necrosis factor receptor 1 (TNFRSF1A) using HepaRG (AID 2283535). The procedure, abridged: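 Assay uses 48 h chemical treatment of differentiated HepaRG monolayers, tested in duplicate at eight concentrations from 100 uM downward in 0.5% DMSO. mRNA is normalized to ACTB, GAPDH and POLR2A, with induction or suppression fitted relative to vehicle.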

Read-out in experiment [13]: Cellular tumor antigen p53 (Homo sapiens) (UniProt P04637)
Kind of experiment: LTEA_HepaRG_TP53: Life Technologies and Expression Analysis (LTEA) Assay for Tumor Protein P53 (TP53) using HepaRG (AID 2283537). The procedure, abridged:
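HepaRG, 48 h exposure, top 100 uM, half-log 8-point, 0.5% DMSO vehicle, duplicates. Read: TP53 mRNA by TaqMan qRT-PCR, normalised to ACTB/GAPDH/POLR2A; bidirectional fit vs DMSO.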

Read-out in experiment [14]: matrix metalloproteinase-3 (MMP3), MMP3 (gene 4314)
Kind of experiment: LTEA_HepaRG_MMP3: Life Technologies and Expression Analysis (LTEA) Assay for matrix metalloproteinase-3 (MMP3) using HepaRG (AID 2283519). The procedure, abridged:
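Fluidigm-based TaqMan qRT-PCR, normalized to ACTB, GAPDH and POLR2A and fitted bidirectionally versus 0.5% DMSO, measured transcript levels. Treatment: duplicate 48 h exposures of HepaRG cells, ~100,000/well, to eight half-log concentrations topping at 100 uM.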

Read-out in experiment [15]: Pyruvate Dehydrogenase Kinase 4 (PDK4), PDK4 (gene 5166)
Briefly: LTEA_HepaRG_PDK4: Life Technologies and Expression Analysis (LTEA) Assay for Pyruvate Dehydrogenase Kinase 4 (PDK4) using HepaRG (AID 2283525). The procedure, abridged: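 Readout is qRT-PCR of PDK4 transcript, normalized to three housekeeping genes, with bidirectional fitting against 0.5% DMSO vehicle. Differentiated HepaRG cells were treated 48 h in serum-free induction medium, duplicate wells, eight-point half-log series topping at 100 uM.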

Read-out in experiment [16]: Signal transducer and activator of transcription 3 (Homo sapiens) (UniProt P40763)
Briefly: LTEA_HepaRG_STAT3: Life Technologies and Expression Analysis (LTEA) Assay for Signal transducer and activator of transcription (STAT3) using HepaRG (AID 2283529). In short, it runs like this: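 STAT3 transcript quantified by qRT-PCR against three housekeeping genes (ACTB, GAPDH, POLR2A), fitted both directions relative to DMSO. HepaRG cultures exposed 48 h to eight half-log concentrations, top 100 uM, 0.5% DMSO, serum-free induction medium.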

Read-out in experiment [17]: Thyroid Hormone Responsive (THRSP), THRSP (gene 7069)
Briefly: LTEA_HepaRG_THRSP: Life Technologies and Expression Analysis (LTEA) Assay for Thyroid Hormone Responsive (THRSP) using HepaRG (AID 2283536). In short, it runs like this: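 THRSP transcript quantified by Fluidigm qRT-PCR against three housekeeping genes after 48 h chemical exposure of HepaRG cells in serum-free induction medium; eight-point half-log series, top 100 uM, 0.5% DMSO vehicle, duplicate wells.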

Read-out in experiment [18]: succinate dehydrogenase complex iron sulfur subunit B (SDHB), SDHB (gene 6390)
Kind of experiment: LTEA_HepaRG_SDHB: Life Technologies and Expression Analysis (LTEA) Assay for succinate dehydrogenase complex iron sulfur subunit B (SDHB) using HepaRG (AID 2283528). In short, it runs like this: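 HepaRG, 48 h exposure, 8-pt half-log series from 100 uM in 0.5% DMSO, duplicates. Readout: SDHB mRNA by Fluidigm qRT-PCR vs housekeeping genes; bidirectional fit relative to DMSO.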

Read-out in experiment [19]: UDP glucuronosyltransferase (UGT1A1), UGT1A1 (gene 54658)
Briefly: LTEA_HepaRG_UGT1A1: Life Technologies and Expression Analysis (LTEA) Assay for UDP glucuronosyltransferase (UGT1A1) using HepaRG (AID 2283538). The procedure, abridged:
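UGT1A1 transcript level, measured by qRT-PCR with three housekeeping genes for normalization, after 48 h treatment of human HepaRG cells (0.5% DMSO, duplicates, up to 100 uM, half-log steps, 8 points). Curves fit both directions against DMSO baseline.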

Chain of Nuclear factor erythroid 2-related factor 2 (Homo sapiens) (Q16236 whole entry, looked up): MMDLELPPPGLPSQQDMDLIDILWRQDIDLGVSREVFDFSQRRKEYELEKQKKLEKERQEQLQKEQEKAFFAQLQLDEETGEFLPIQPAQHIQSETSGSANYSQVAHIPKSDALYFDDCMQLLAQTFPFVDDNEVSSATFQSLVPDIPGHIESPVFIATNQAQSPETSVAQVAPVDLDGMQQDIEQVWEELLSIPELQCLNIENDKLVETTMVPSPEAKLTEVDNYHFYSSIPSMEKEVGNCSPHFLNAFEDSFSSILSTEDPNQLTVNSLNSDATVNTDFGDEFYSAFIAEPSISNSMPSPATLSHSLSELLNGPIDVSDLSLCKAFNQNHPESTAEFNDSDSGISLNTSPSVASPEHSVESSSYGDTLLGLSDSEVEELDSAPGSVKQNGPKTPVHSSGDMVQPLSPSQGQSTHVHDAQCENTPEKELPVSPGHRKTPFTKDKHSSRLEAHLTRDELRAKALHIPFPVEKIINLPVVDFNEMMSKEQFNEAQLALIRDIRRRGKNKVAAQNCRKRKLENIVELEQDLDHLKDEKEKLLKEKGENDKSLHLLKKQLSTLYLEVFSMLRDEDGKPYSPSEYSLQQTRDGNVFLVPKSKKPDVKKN
Chain of Signal transducer and activator of transcription 3 (Homo sapiens) (P40763 whole entry, looked up): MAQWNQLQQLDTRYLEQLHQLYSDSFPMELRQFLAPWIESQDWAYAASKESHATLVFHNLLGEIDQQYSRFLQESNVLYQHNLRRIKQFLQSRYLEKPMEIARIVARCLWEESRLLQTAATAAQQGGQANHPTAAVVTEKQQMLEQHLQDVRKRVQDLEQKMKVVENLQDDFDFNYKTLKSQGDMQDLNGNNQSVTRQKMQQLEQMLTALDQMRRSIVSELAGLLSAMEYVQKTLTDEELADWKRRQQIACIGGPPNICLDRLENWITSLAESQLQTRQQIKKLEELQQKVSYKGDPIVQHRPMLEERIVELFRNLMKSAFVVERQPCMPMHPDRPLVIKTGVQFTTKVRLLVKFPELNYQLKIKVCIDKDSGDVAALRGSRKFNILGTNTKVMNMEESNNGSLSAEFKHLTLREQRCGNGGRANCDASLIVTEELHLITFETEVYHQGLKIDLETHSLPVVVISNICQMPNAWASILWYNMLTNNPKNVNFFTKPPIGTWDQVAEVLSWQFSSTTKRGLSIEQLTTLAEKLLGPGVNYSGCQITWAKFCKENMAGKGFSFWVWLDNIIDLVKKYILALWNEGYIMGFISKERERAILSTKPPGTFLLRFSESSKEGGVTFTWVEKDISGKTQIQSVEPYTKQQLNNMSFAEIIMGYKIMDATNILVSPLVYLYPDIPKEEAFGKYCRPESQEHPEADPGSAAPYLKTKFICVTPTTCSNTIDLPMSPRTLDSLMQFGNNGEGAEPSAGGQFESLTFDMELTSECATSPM
Chain of Cellular tumor antigen p53 (Homo sapiens) (P04637 whole entry, looked up): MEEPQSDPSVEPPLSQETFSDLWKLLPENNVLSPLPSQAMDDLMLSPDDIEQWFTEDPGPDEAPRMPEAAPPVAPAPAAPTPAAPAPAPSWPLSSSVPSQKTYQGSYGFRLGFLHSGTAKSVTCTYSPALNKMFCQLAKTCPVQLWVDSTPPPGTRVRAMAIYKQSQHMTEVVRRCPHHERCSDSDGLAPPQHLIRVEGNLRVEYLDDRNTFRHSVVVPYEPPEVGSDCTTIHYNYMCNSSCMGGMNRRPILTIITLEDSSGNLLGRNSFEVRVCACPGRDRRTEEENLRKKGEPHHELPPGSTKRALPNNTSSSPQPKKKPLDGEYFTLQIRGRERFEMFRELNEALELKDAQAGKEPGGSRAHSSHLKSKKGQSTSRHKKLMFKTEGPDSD
Chain of Nuclear factor NF-kappa-B p105 subunit (Homo sapiens) (P19838 whole entry, looked up): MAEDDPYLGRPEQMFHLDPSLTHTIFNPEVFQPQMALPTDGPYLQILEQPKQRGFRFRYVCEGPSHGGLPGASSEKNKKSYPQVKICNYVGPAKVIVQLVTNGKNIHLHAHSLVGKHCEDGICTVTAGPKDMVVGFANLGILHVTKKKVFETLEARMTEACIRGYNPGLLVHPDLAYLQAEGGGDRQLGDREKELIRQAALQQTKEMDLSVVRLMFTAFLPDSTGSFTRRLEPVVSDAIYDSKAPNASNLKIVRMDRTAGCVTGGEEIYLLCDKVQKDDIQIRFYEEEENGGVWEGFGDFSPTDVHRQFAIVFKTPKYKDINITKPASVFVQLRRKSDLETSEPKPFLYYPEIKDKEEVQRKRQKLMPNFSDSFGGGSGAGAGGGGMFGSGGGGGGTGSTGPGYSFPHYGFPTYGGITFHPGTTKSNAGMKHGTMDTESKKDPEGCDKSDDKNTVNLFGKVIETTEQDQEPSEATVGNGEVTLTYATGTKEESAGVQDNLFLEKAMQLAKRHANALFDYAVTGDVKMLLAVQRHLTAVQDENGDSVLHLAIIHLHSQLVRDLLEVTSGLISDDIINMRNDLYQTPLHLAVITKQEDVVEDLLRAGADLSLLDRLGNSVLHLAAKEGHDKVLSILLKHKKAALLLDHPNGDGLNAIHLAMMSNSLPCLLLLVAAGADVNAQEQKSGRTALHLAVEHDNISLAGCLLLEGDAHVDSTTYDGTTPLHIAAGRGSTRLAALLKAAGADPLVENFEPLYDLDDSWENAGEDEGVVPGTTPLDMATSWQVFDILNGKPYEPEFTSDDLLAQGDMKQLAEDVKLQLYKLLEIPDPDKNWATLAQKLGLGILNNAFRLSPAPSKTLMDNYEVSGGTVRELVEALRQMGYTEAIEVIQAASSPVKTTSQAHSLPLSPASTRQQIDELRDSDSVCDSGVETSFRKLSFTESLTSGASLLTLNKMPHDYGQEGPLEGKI

Turning to `CC(=O)Oc1ccccc1C(=O)O`, the compound was called inactive in [1], in experiment [2], in [3], in experiment [4], in [5] and in [6]. Further, the outcome in experiment [7] is “inactive”; in experiment [8], “inactive”; in experiment [9], “inactive”; in [10] it was “inactive”; in experiment [11], “inactive”; in the experiment with TIMP1, TIMP1 (gene 7076), “inactive”. Also, the result in experiment [12] and in [13] was inactive.
Consider `CCOc1ccc2c(c1)C(C)=CC(C)(C)N2`, for which the compound was called inactive in [14], in [4], in [5], in experiment [15], in experiment [6] and in experiment [7]. Moreover, the outcome was “inactive” in [16]; “inactive” in experiment [8]; “inactive” in experiment [9]; “inactive” in experiment [10]; “inactive” in [11]; “inactive” with TIMP1, TIMP1 (gene 7076). Further, the result in experiment [12], in experiment [17] and in experiment [13] was inactive. Moreover, the AC50 in [1] is 31.8 µM (active); in experiment [3], 50 µM (active).
Regarding `Cc1cccc(C)c1O`, the call in [1], in experiment [2], in [3], in [4], in [5] and in experiment [6] was inactive. In addition, the compound was called inactive in [7], in experiment [18], in [16], in experiment [8], in [9] and in experiment [10]. In addition, the outcome was “inactive” in [11]; “inactive” with TIMP1, TIMP1 (gene 7076); “inactive” in [12]; “inactive” in [17]; “inactive” in experiment [13]; “inactive” in [19].
Regarding `COc1ccc(S(=O)(=O)N2C(=O)[C@@](c3ccccc3OC)(N3C[C@H](O)C[C@H]3C(=O)N(C)C)c3cc(Cl)ccc32)c(OC)c1`, the AC50 is 50 µM (active) in experiment [14]; 21.5 µM (active) in experiment [1]; 32.4 µM (active) in experiment [3]; 16.8 µM (active) in experiment [4]; 20.5 µM (active) in experiment [5]; 29.5 µM (active) in [6]. Moreover, the half-maximal activity concentration (AC50) was 83.2 µM (active) in experiment [7]; 12.9 µM (active) in experiment [18]; 50 µM (active) in [16]; 25.9 µM (active) in [8]; 50.7 µM (active) in experiment [9]; 78.7 µM (active) in [10]. In addition, the half-maximal activity concentration (AC50) in [11] was 19.1 µM (active); in experiment [13], 22.7 µM (active). Moreover, the outcome with TIMP1, TIMP1 (gene 7076) is “inactive”; in [12], “inactive”.
